Data from the supplement of paper PMC6992640.
Structures can show the parent of a compound that is named as a salt. ± gives the standard deviation of the averaged measurements.

Columns and labels:
Test in all cases: cell viability (% of vehicle); higher = less cytotoxic
HCI01 [1] = cells of a triple-negative basal-like breast cancer xenograft; conditions: 1 µM; 72 h
UCD52 [2] = cells of a triple-negative basal-like breast cancer xenograft; conditions: 1 µM; 72 h
WHIM2 [3] = cells of a triple-negative basal-like breast cancer xenograft; conditions: 1 µM; 72 h
WHIM30 [4] = cells of a triple-negative basal-like breast cancer xenograft; conditions: 1 µM; 72 h
HCI01 [5] = conditions: 10 µM; 72 h
HCI03 = cells of an ER-positive luminal breast cancer xenograft; conditions: 10 µM; 72 h
HCI09 = cells of a triple-negative luminal androgen receptor type breast cancer xenograft; conditions: 10 µM; 72 h
HCI11 = cells of an ER-positive luminal breast cancer xenograft; conditions: 10 µM; 72 h
HCI13 = cells of an ER-positive luminal breast cancer xenograft; conditions: 10 µM; 72 h
HCI16 = cells of a triple-negative basal-like breast cancer xenograft; conditions: 10 µM; 72 h
UCD52 [6] = conditions: 10 µM; 72 h
WHIM2 [7] = conditions: 10 µM; 72 h
WHIM30 [8] = conditions: 10 µM; 72 h

Row | Compound | cell viability (HCI01 [1]) | cell viability (UCD52 [2]) | cell viability (WHIM2 [3]) | cell viability (WHIM30 [4]) | cell viability (HCI01 [5]) | cell viability (HCI03) | cell viability (HCI09) | cell viability (HCI11) | cell viability (HCI13) | cell viability (HCI16) | cell viability (UCD52 [6]) | cell viability (WHIM2 [7]) | cell viability (WHIM30 [8])
1 | C=C1C(=CC=C2CCCC3(C)C2CCC3C(C)CCCC(C)(C)O)CC(O)CC1O (centres undefined) [Calcitriol] | 70.8 | 50.1 | 46.8 | 92.9 | 27.6 ± 12 | 119 | 27 ± 5.2 | 73.4 | 66.4 ± 6.8 | 107 | 55.7 ± 0.62 | 39.3 ± 9.2 | 137 ± 14
2 | COc1ccccc1OCCNCC(O)COc1cccc2[nH]c3ccccc3c12 (centres undefined) [Carvedilol] | 92.5 | 99.9 | 91.3 | 111 | 97.88 ± 0.3 | 69.9 | 75.9 ± 8.1 | 88.7 | 123.82 ± 0.064 | 127 | 44 ± 1.3 | 46.1 ± 3.3 | 102.1 ± 0.59
3 | COc1cccc2c1C(=O)c1c(O)c3c(c(O)c1C2=O)CC(O)(C(=O)CO)CC3OC1CC(N)C(O)C(C)O1 (centres undefined) [Doxorubicin] | 80.1 | 42.1 | 30.4 | 44.2 | 56.3 ± 15 | 188 | 28.8 ± 3.4 | 49.6 | 176 ± 59 | 60.4 | 24.297 ± 0.024 | 50.6 ± 5.6 | 80.7 ± 5.3
4 | CCCCc1oc2ccccc2c1C(=O)c1cc(I)c(OCCN(CC)CC)c(I)c1.Cl [Amiodarone HCl] | 96.6 | 101 | 94.7 | 98.4 | 69.5 ± 16 | 54.7 | 32.8 ± 9.1 | 75 | 36.2 ± 4 | 60 | 40.7 ± 7.3 | 37 ± 6 | 83.1 ± 5.7
5 | COC(=O)c1ccc2c(c1)NC(=O)C2=C(Nc1ccc(N(C)C(=O)CN2CCN(C)CC2)cc1)c1ccccc1 [Nintedanib (BIBF 1120)] | 83.1 | 46 | 46.6 | 51.2 | 70.5 ± 19 | 63.6 | 51.4 ± 46 | 59 | 71.2 ± 12 | 85.5 | 34.9 ± 2.4 | 65.2 ± 15 | 47 ± 11
6 | COc1ccc(CN2CCN(C(c3ccc(F)cc3)c3ccc(F)cc3)CC2)c(OC)c1OC.Cl.Cl [Lomerizine HCl] | 85.2 | 90.8 | 99.6 | 92.2 | 85.8 ± 25 | 73.6 | 58.8 ± 20 | 78.5 | 32.61 ± 0.085 | 87.8 | 51.5 ± 0.83 | 48.1 ± 14 | 80 ± 1
7 | C=C1C(=CC=C2CCCC3(C)C2CCC3C(C)CCCC(C)C)CC(O)CC1O (centres undefined) [Alfacalcidol] | 72.3 | 59 | 51.8 | 91.3 | 31.7 ± 13 | 124 | 29.8 ± 8.2 | 70.1 | 52.6 ± 8.1 | 106 | 68.1 ± 0.89 | 49.9 ± 8.4 | 97.46 ± 0.87
8 | O=C(NN=Cc1ccc([N+](=O)[O-])o1)c1ccc(O)cc1 [Nifuroxazide] | 78.8 | 91.1 | 95.3 | 77.5 | 63.5 ± 47 | 128 | 37 ± 17 | 82 | 62.8 ± 15 | 91.7 | 62.2 ± 28 | 94.9 ± 15 | 79.2 ± 5.8
9 | Cc1c(Cl)cccc1Nc1ccccc1C(=O)O [Tolfenamic Acid] | 95.9 | 102 | 106 | 92.6 | 100 ± 30 | 118 | 80.6 ± 9.7 | 91.9 | 71.1 ± 33 | 103 | 70.7 ± 3.2 | 41.7 ± 14 | 77.7 ± 3.3
10 | COc1nc2ccc(Br)cc2cc1[C@@H](c1ccccc1)[C@@](O)(CCN(C)C)c1cccc2ccccc12 [Bedaquiline fumarate] | 90.7 | 108 | 97.8 | 99.8 | 79.1 ± 18 | 75.7 | 64.5 ± 22 | 80.3 | 116.1 ± 1.1 | 87 | 42.6 ± 0.72 | 48.7 ± 2.1 | 70 ± 2.9
11 | C=CC(=O)Nc1cc(Nc2nccc(-c3cn(C)c4ccccc34)n2)c(OC)cc1N(C)CCN(C)C | 57.6 | 63 | 52.7 | 61.8 | 41.7 ± 1 | 39.9 | 50.4 ± 36 | 61.3 | 51.7 ± 3.8 | 60.7 | 30.1 ± 0.95 | 44.5 ± 7.7 | 41.7 ± 1.9
12 | CC1(C)CCC(c2ccc(Cl)cc2)=C(CN2CCN(c3ccc(C(=O)NS(=O)(=O)c4ccc(NC(CCN5CCOCC5)CSc5ccccc5)c(S(=O)(=O)C(F)(F)F)c4)cc3)CC2)C1 (centres undefined) [ABT-263 (Navitoclax)] | 76.2 | 54.1 | 66.8 | 62.2 | 28 ± 2 | 44.2 | 21.8 ± 3.1 | 47.1 | 33.8 ± 0.76 | 29.6 | 36.5 ± 2.4 | 32.1 ± 4.1 | 35.2 ± 7.7
13 | CN(C)CC=CC(=O)Nc1cc2c(Nc3ccc(F)c(Cl)c3)ncnc2cc1OC1CCOC1.O=C(O)C=CC(=O)O.O=C(O)C=CC(=O)O (centres undefined) [Afatinib dimaleate] | 85.2 | 32.7 | 57.8 | 56 | 35.3 ± 3 | 53.8 | 35.2 ± 4.2 | 32.5 | 32.4 ± 2.1 | 30.7 | 40.1 ± 7.4 | 41.1 ± 4.1 | 54.6 ± 7
14 | COCCn1c2c([n+](Cc3cnccn3)c1C)C(=O)c1ccccc1C2=O.[Br-] | 29.6 | 21.3 | 21.1 | 27 | 85.5 ± 29 | 48.3 | 28.3 ± 3.6 | 60.2 | 68.9 ± 8.8 | 82.5 | 53.9 ± 8.2 | 55.5 ± 2.3 | 62.3 ± 5.1
15 | CN1CCN(CCOc2cc(OC3CCOCC3)c3c(Nc4c(Cl)ccc5c4OCO5)ncnc3c2)CC1 [Saracatinib (AZD0530)] | 67.9 | 38.7 | 33.9 | 57.5 | 63.85 ± 0.43 | 48.7 | 68.3 ± 18 | 105 | 53 ± 1.4 | 69.1 | 43.8 ± 5.4 | 40.2 ± 11 | 84.6 ± 3.6
16 | Clc1ccc(CSC(Cn2ccnc2)c2ccc(Cl)cc2Cl)cc1.O=[N+]([O-])O (centres undefined) [Sulconazole Nitrate] | 95.2 | 96.5 | 108 | 92.9 | 28.4 ± 6.5 | 77.3 | 24.5 ± 2.6 | 78.3 | 40.1 ± 3 | 74.1 | 35.2 ± 2.8 | 34.9 ± 8.5 | 119 ± 0.69
17 | CNCCC(Oc1ccc(C(F)(F)F)cc1)c1ccccc1.Cl (centres undefined) [Fluoxetine HCl] | 91.1 | 75.6 | 99.1 | 84.1 | 98.1 ± 5 | 98.4 | 84.6 ± 29 | 75.2 | 104 ± 12 | 58.6 | 47.8 ± 1.9 | 44.9 ± 6 | 65.9 ± 10
18 | Nc1ncn(C2OC(CO)C(O)C2O)c(=O)n1 (centres undefined) [5-Azacytidine] | 91.5 | 70.1 | 91.3 | 93.9 | 59.1 ± 13 | 85 | 27.2 ± 6.3 | 170 | 53.1 ± 9.2 | 103 | 53.4 ± 3.7 | 35.1 ± 14 | 198 ± 19
